Measurements as given in PubChem BioAssay AID624137 (Broad Institute, 2012).
In all, about 31,000 compounds went through this assay and about 360 (1.2%) were called active. No rule for the calls is given here. This excerpt belongs to a sample that is enriched for actives.

Biological target: DNA-binding protein inhibitor ID-4 (Homo sapiens) (UniProt P47928)
Assay: PubChem AID 624137;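 also: a binder raises fluorescence above local background on the spot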
Conditions: small molecule microarray, Flag-ID4 binding, fluorescence F/B

Chain of DNA-binding protein inhibitor ID-4 (Homo sapiens) (P47928 whole entry, looked up): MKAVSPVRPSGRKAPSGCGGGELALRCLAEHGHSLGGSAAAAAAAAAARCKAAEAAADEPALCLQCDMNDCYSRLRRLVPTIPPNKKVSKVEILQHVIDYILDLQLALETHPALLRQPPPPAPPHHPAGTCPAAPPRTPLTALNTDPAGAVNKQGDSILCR

**Q.** How did the outcome turn out when `CO[C@@H](CN(C)C(=O)c1cnccn1)[C@@H](C)CN([C@@H](C)CO)S(=O)(=O)c1ccc(F)cc1` was run?
**A.** The outcome was “inactive”.

**Q.** Which outcome does the source give for `CN1CCN(CC(=O)Nc2sc3c(c2C#N)CCC(C(C)(C)C)C3)CC1` (centres undefined) here?
**A.** The outcome was “inactive”.

**Q.** For `O=C(C[C@H]1C=C[C@@H](NC(=O)CC2CC2)[C@H](CO)O1)NCc1ccc(-c2ccccc2)cc1`, which outcome is on record?
**A.** Its outcome is “inactive”.

**Q.** For `C[C@@H]1CN([C@@H](C)CO)S(=O)(=O)c2ccc(-c3cccc(C#N)c3)cc2O[C@@H]1CN(C)Cc1cccc(F)c1`, which outcome is on record?
**A.** The outcome was “inactive”.

**Q.** `C[C@H]1CN([C@@H](C)CO)S(=O)(=O)c2ccc(C3=CCCC3)cc2O[C@H]1CN(C)Cc1cccc(C(=O)O)c1` was tested. Which outcome did it give?
**A.** Its outcome is “inactive”.

**Q.** With `C[C@@H]1CN([C@H](C)CO)S(=O)(=O)c2ccc(-c3ccccc3)cc2O[C@@H]1CN(C)CC1CC1` as the compound, how does the outcome read?
**A.** Its outcome is “inactive”.

**Q.** For `C[C@@H]1CN([C@H](C)CO)C(=O)c2cc(Br)cnc2O[C@@H]1CN(C)C(=O)C1CC1`, which outcome is on record?
**A.** Its outcome is “inactive”.

**Q.** Which outcome does the source give for `CO[C@@H](CN(C)S(=O)(=O)c1ccc(F)cc1)[C@H](C)CN(C(=O)Nc1ccccc1F)[C@@H](C)CO` here?
**A.** The outcome was “inactive”.

**Q.** Which outcome does the source give for `C[C@@H]1CN([C@H](C)CO)C(=O)c2cc(C#CC3CC3)cnc2O[C@H]1CN(C)C(=O)CC1CC1` here?
**A.** The outcome was “inactive”.

**Q.** For `N#Cc1c(NC(=O)C2CC(Cl)=CCC2C(=O)O)sc2c1CCC2` (centres undefined), which outcome is on record?
**A.** Its outcome is “active”.

**Q.** With `O=C(C[C@H]1C=C[C@@H](NC(=O)Nc2cc(F)ccc2F)[C@H](CO)O1)NCCCN1CCOCC1` as the compound, how does the outcome read?
**A.** Its outcome is “inactive”.

**Q.** `COc1cccc(/C=C(\C#N)C(=O)Nc2c(C)n(C)n(-c3ccccc3)c2=O)c1` was tested. Which outcome did it give?
**A.** Its outcome is “inactive”.

**Q.** With `CCC(=O)N[C@H]1CC[C@@H](CC(=O)NCc2cc(F)cc(F)c2)O[C@@H]1CO` as the compound, how does the outcome read?
**A.** The outcome was “inactive”.

**Q.** How did the outcome turn out when `CNC[C@H]1Oc2cc(C#CC3CCCC3)ccc2S(=O)(=O)N([C@H](C)CO)C[C@@H]1C` was run?
**A.** Its outcome is “inactive”.

**Q.** With `Cn1cnc(S(=O)(=O)N[C@H]2C=C[C@H](CC(=O)NCC3CCCCC3)O[C@@H]2CO)c1` as the compound, how does the outcome read?
**A.** The outcome was “inactive”.

**Q.** How did the outcome turn out when `COCC#Cc1cnc2c(c1)C(=O)N([C@H](C)CO)C[C@@H](C)[C@@H](CN(C)Cc1ccccc1F)O2` was run?
**A.** Its outcome is “inactive”.

**Q.** `COc1ccccc1-c1cnc2c(c1)C(=O)N([C@H](C)CO)C[C@H](C)[C@H](CN(C)Cc1cccnc1)O2` was tested. Which outcome did it give?
**A.** The outcome was “inactive”.

**Q.** For `COc1cccc(-c2ccc3c(c2)O[C@H](CN(C)Cc2ccncc2)[C@H](C)CN([C@H](C)CO)S3(=O)=O)c1`, which outcome is on record?
**A.** Its outcome is “inactive”.

**Q.** How did the outcome turn out when `CCCC#Cc1ccc2c(c1)O[C@@H](CN(C)S(=O)(=O)c1cccc(OC)c1)[C@H](C)CN([C@@H](C)CO)S2(=O)=O` was run?
**A.** Its outcome is “inactive”.

**Q.** How did the outcome turn out when `CC(C)NC(=O)N(C)C[C@@H]1Oc2ncc(C#CC3CC3)cc2C(=O)N([C@@H](C)CO)C[C@H]1C` was run?
**A.** The outcome was “inactive”.

**Q.** `O=C(C[C@H]1C=C[C@@H](NC(=O)C2CC2)[C@H](CO)O1)NCC1CC1` was tested. Which outcome did it give?
**A.** The outcome was “inactive”.

**Q.** How did the outcome turn out when `C[C@@H]1CN([C@@H](C)CO)C(=O)Cc2cc(NC(=O)Cc3cn(C)c4ccccc34)ccc2O[C@H]1CN(C)C(=O)NC1CCCCC1` was run?
**A.** Its outcome is “inactive”.

**Q.** Which outcome does the source give for `C[C@@H]1CN([C@H](C)CO)C(=O)c2cc(-c3ccccc3F)cnc2O[C@H]1CN(C)C(=O)CN(C)C` here?
**A.** Its outcome is “inactive”.

**Q.** For `COc1ccccc1-c1cnc2c(c1)C(=O)N([C@@H](C)CO)C[C@H](C)[C@H](CN(C)CC1CCOCC1)O2`, which outcome is on record?
**A.** Its outcome is “inactive”.

**Q.** `O=C(CSc1nnnn1-c1ccccc1)Nc1ccccc1C(=O)c1ccccc1` was tested. Which outcome did it give?
**A.** The outcome was “inactive”.

**Q.** `CCOC(=O)c1c(NC(=O)C(C)Oc2ccc3c(C)cc(=O)oc3c2)sc2c1CCC2` (centres undefined) was tested. Which outcome did it give?
**A.** The outcome was “inactive”.

**Q.** Which outcome does the source give for `C[C@@H]1CN([C@@H](C)CO)S(=O)(=O)c2ccc(-c3ccc(C(=O)N(C)C)cc3)cc2O[C@@H]1CN(C)Cc1ccccc1C(=O)O` here?
**A.** Its outcome is “inactive”.

**Q.** Which outcome does the source give for `CC(C)NC(=O)N(C)C[C@H]1Oc2ncc(C#CC3CC3)cc2C(=O)N([C@H](C)CO)C[C@@H]1C` here?
**A.** Its outcome is “inactive”.

**Q.** How did the outcome turn out when `Cc1cccc(NC(=O)CSc2nnc(-c3ccccc3)n2C2CCCCC2)c1C` was run?
**A.** Its outcome is “inactive”.

**Q.** For `O=C(CN1C(=O)c2ccccc2S1(=O)=O)Nc1ccc(F)c(F)c1`, which outcome is on record?
**A.** The outcome was “inactive”.

**Q.** How did the outcome turn out when `CO[C@H](CN(C)S(=O)(=O)c1ccc(C)cc1)[C@@H](C)CN(Cc1ccccc1Cl)[C@@H](C)CO` was run?
**A.** Its outcome is “inactive”.

**Q.** How did the outcome turn out when `CCC1=NN(C(=O)C(C)C)C(O)(c2ccc(Br)cc2)C1` (centres undefined) was run?
**A.** Its outcome is “inactive”.

**Q.** Which outcome does the source give for `O=C(C[C@H]1CC[C@H](NC(=O)C2CCC2)[C@@H](CO)O1)NCCCN1CCOCC1` here?
**A.** The outcome was “inactive”.

**Q.** `C[C@@H]1CN([C@H](C)CO)C(=O)c2cc(C#CC3CCCC3)cnc2O[C@H]1CN(C)C(=O)C1CC1` was tested. Which outcome did it give?
**A.** Its outcome is “inactive”.

**Q.** How did the outcome turn out when `O=C(Cc1ccccc1)N[C@H]1C=C[C@H](CC(=O)N2CCCCC2)O[C@@H]1CO` was run?
**A.** The outcome was “inactive”.

**Q.** How did the outcome turn out when `COc1ccc(NC(=O)N[C@@H]2C=C[C@H](CC(=O)NC3CCC3)O[C@@H]2CO)cc1` was run?
**A.** The outcome was “inactive”.

**Q.** How did the outcome turn out when `CC(C)CC#Cc1cnc2c(c1)C(=O)N([C@H](C)CO)C[C@H](C)[C@@H](CN(C)Cc1ccccc1)O2` was run?
**A.** The outcome was “inactive”.

**Q.** How did the outcome turn out when `COc1cccc(S(=O)(=O)N[C@H]2C=C[C@H](CC(=O)NC3Cc4ccccc4C3)O[C@H]2CO)c1` was run?
**A.** The outcome was “inactive”.

**Q.** `CCCN(C)C[C@@H]1Oc2ncc(-c3ccccc3F)cc2C(=O)N([C@@H](C)CO)C[C@@H]1C` was tested. Which outcome did it give?
**A.** Its outcome is “inactive”.

**Q.** How did the outcome turn out when `O=C(C[C@@H]1C=C[C@@H](NC(=O)c2ccccn2)[C@@H](CO)O1)NCc1cc(F)cc(F)c1` was run?
**A.** Its outcome is “inactive”.

**Q.** `Cc1ccccc1-c1cnc2c(c1)C(=O)N([C@@H](C)CO)C[C@@H](C)[C@@H](CN(C)CC1CCOCC1)O2` was tested. Which outcome did it give?
**A.** Its outcome is “inactive”.

**Q.** For `C[C@H](CO)N1C[C@H](C)[C@H](CN(C)Cc2ccncc2)Oc2ccc(NC(=O)Cc3cn(C)c4ccccc34)cc2CC1=O`, which outcome is on record?
**A.** Its outcome is “inactive”.

**Q.** How did the outcome turn out when `O=C(CSc1nc(O)cc(=O)n1-c1ccccc1F)Nc1ccc(Cl)cc1Cl` was run?
**A.** The outcome was “inactive”.

**Q.** `O=C(c1cccc(S(=O)(=O)N2CCOCC2)c1)N(Cc1ccccc1)c1ccccn1` was tested. Which outcome did it give?
**A.** The outcome was “inactive”.

**Q.** With `O=C(C[C@H]1CC[C@H](NS(=O)(=O)c2ccccc2)[C@H](CO)O1)NCc1ccncn1` as the compound, how does the outcome read?
**A.** The outcome was “inactive”.

**Q.** For `CC(C)C#Cc1cnc2c(c1)C(=O)N([C@@H](C)CO)C[C@@H](C)[C@@H](CN(C)C(=O)c1cccc(F)c1)O2`, which outcome is on record?
**A.** The outcome was “inactive”.

**Q.** `C[C@H]1CN([C@@H](C)CO)C(=O)c2cc(Br)cnc2O[C@H]1CN(C)CC1CCCC1` was tested. Which outcome did it give?
**A.** Its outcome is “inactive”.

**Q.** Which outcome does the source give for `COc1ccccc1-c1cnc2c(c1)C(=O)N([C@@H](C)CO)C[C@@H](C)[C@H](CN(C)Cc1cccnc1)O2` here?
**A.** The outcome was “inactive”.

**Q.** Which outcome does the source give for `CCC(=O)N(C)C[C@@H]1Oc2ncc(C#Cc3ccccc3)cc2C(=O)N([C@@H](C)CO)C[C@H]1C` here?
**A.** Its outcome is “inactive”.
